Assay results: PubChem BioAssay (Tox21)
Results filed as inconclusive are left out. Active and inactive are the calls of the source. Unless noted, the call rests on the fitted dose curve; in most records, active means well fitted curve in the direction sought with a large enough effect in the repeat runs; inconclusive means weak or mixed curves; inactive means no such curve, though single readings can be large; an effect the other way counts as inactive or inconclusive.

Tests used:
[1] = qHTS assay to identify small molecule agonists of H2AX (AID 1224845; active means well fitted activation curve with a large enough effect in the signal ratio in the repeat runs, not every such curve was filed as active; the % refers to the signal ratio)
Summary of the method: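 Wild-type CHO-K1 cells plated overnight, then exposed 3 hr at 37C to compounds at 15 concentrations (0.76% DMSO). Lysed, then HTRF anti-pH2AX(S139)-cryptate/anti-H2AX-d2 detection after 24 hr at room temperature; emissions 665 and 620 nm.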

[2] = qHTS assay to identify small molecule agonists of H2AX - cell viability counter screen (AID 1224847; calls by dose curve; further: top concentration of the series differs between compounds; nearly all actives have a fitted effect of over 30% in size)
Summary of the method: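 We seed wild-type CHO-K1 cells overnight, treat them for 3 hr at 37C with compounds in 15-concentration series, and quantify remaining viability by CellTiter-Glo luminescence.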

[3] = qHTS assay to identify small molecule antagonists of the estrogen related receptor (ERR) signaling pathway from Tox21 library (AID 1224848); further: nearly all actives have a fitted effect of over 50% in size; further: potency means the concentration at half of the fitted maximal effect
Summary of the method: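 Cells: ERR line, 2,000/well; 6 h preincubation 37 C/5% CO2. Cpd in DMSO via pin tool; 18 h, 37 C. ONE-Glo, 30 min RT, luminescence.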

[4] = qHTS assay to identify small molecule agonists of the estrogen related receptor (ERR) signaling pathway from Tox21 library (AID 1224849; calls by dose curve; further: nearly all actives have a fitted effect of over 15% in size); conditions: ERR reporter cell line, ONE-Glo luciferase, 18 h; at 92.4 µM (top of the series) unless noted
Summary of the method: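 Six hours post-seeding at 37 C/5% CO2, ERR cells receive DMSO-solubilised compounds; after 18 h at 37 C, ONE-Glo reagent is applied and luminescence recorded.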

[5] = qHTS RealTime-Glo MT Cell Viability Assay in HEK293 cells - 32 hour (AID 1224868); further: nearly all actives have a fitted effect of over 50% in size; further: potency means the concentration at half of the fitted maximal effect; on activity change, negative = cytotoxic: top concentration of the series differs between compounds
Summary of the method: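 Reads taken at 0, 8, 16, 24, 32 and 40 h from the same wells. HEK293 cells (600/well) carried RealTime-Glo reagents from seeding, with compound added after a 5 h settle at 37 C.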

[6] = A CellTox Green Cytotoxicity Assay to monitor cytotoxicity in HEK293 cells - 0 hour (AID 1224869); further: nearly all actives have a fitted effect of over 50% in size
Summary of the method: (§1)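 Seeding of HEK293 cells together with cytotoxicity dye preceded a 5 h incubation at 37 C/5% CO2. Test compounds in DMSO were then added and fluorescence monitored across 40 h.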

[7] = A CellTox Green Cytotoxicity Assay to monitor cytotoxicity in HEK293 cells - 40 hour (AID 1224871); further: nearly all actives have a fitted effect of over 45% in size; further: potency means the concentration at half of the fitted maximal effect
Summary of the method: as §1

[8] = qHTS RealTime-Glo MT Cell Viability Assay in HepG2 cells - 24 hour (AID 1224867); further: nearly all actives have a fitted effect of over 50% in size
Summary of the method: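 HepG2 suspension premixed with RealTime-Glo reagents is plated at 600 cells per well and left 5 h at 37 C/5% CO2. Compounds in DMSO then go in, and bioluminescence reflecting viable cell number is recorded over 40 h.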

[9] = qHTS RealTime-Glo MT Cell Viability Assay in HepG2 cells - 40 hour (AID 1224870); further: nearly all actives have a fitted effect of over 50% in size
Summary of the method: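 HepG2 cells mixed with RealTime-Glo MT reagents (NanoLuc plus cell-permeant prosubstrate) were seeded at 600 cells/well, incubated 5 h at 37 C/5% CO2, then pinned with compounds in DMSO; nonlytic luminescence tracked viability during 40 h treatment.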
On the % scale 0 is the no-effect control and ±100 the full control effect.

COc1cc2c(cc1OC)C(C(C(=O)N(CCc1ccc(OC)c(OC)c1OC)CCc1ccc(OC)c(OC)c1OC)c1ccccc1)=NCC2 (centres undefined)
active: Potency [3] 26.6 µM | Potency [5] 3.38 µM
inactive: Potency [1] | Potency [2] | activity change, positive = activation [4] -49.6% [at 42.5 µM] | Potency [6] | Potency [7]

Nc1ccccc1S(=O)(=O)c1ccccc1
inactive: Potency [1] | Potency [2] | activity change, positive = activation [4] -20.8% | Potency [8] | Potency [6] | Potency [9] | Potency [7]

C/C(=C(\CCOP(=O)(O)O)SC(=O)c1ccccc1)N(C=O)Cc1cnc(C)nc1N
inactive: activation (H2AX phosphorylation) [1] -0.259% [at 14 µM] | activity change, negative = cytotoxicity [2] 0.972% [at 14 µM] | activity change, negative = cytotoxicity [8] 1.32% [at 6.97 µM] | cytotoxicity [6] 0.458% [at 6.97 µM] | activity change, negative = cytotoxic [9] -0.476% [at 6.97 µM] | cytotoxicity increase [7] -7.37% [at 6.97 µM]

Cc1cccc(C)c1NC(=O)CN(CC(=O)O)CC(=O)O
inactive: Potency [1] | Potency [2] | Potency [8] | Potency [5] | Potency [6] | Potency [7]

O=C(NCCO[N+](=O)[O-])c1cccnc1
inactive: Potency [1] | Potency [2] | Potency [8] | Potency [5] | Potency [6] | Potency [9] | Potency [7]

OC[C@H]1O[C@@H](OCCc2ccc(O)cc2)[C@H](O)[C@@H](O)[C@@H]1O
inactive: Potency [1] | Potency [2] | Potency [3] | activity change, positive = activation [4] 4.76% [at 42.5 µM] | Potency [5] | Potency [6] | Potency [9] | Potency [7]

CNC(=O)CN(CCN(CCN(CC(=O)[O-])CC(=O)NC)CC(=O)[O-])CC(=O)[O-].O.[Gd+3]
inactive: Potency [1] | Potency [2] | Potency [8] | Potency [6] | Potency [7]

CC[N+](C)(CC)CCOC(=O)C(O)(c1ccccc1)C1CCCCC1 (centres undefined)
inactive: Potency [1] | Potency [2] | Potency [3] | activity change, positive = activation [4] -2.02% [at 42.5 µM] | Potency [5] | Potency [6] | Potency [9] | Potency [7]

COc1cccc(N(C)C(=S)Oc2ccc3c(c2)CCCC3)n1
inactive: Potency [1] | Potency [2] | Potency [8] | Potency [5] | Potency [6] | Potency [9] | Potency [7]

O=P(O)(OCc1ccccc1)OCc1ccccc1
inactive: Potency [1] | Potency [2] | Potency [8] | Potency [5] | Potency [6] | Potency [9] | Potency [7]

CC(=O)NO
inactive: Potency [1] | Potency [2] | Potency [8] | Potency [5] | Potency [6] | Potency [9] | Potency [7]

COc1ccc(C)cc1[N+](=O)[O-]
inactive: Potency [1] | Potency [2] | Potency [3] | activity change, positive = activation [4] 4.3% | Potency [5] | Potency [6] | Potency [7]

CCCn1cnc2c1c(=O)n(CCCCC(C)=O)c(=O)n2C
inactive: Potency [1] | Potency [2] | Potency [3] | activity change, positive = activation [4] 0.154% [at 42.5 µM] | Potency [8] | Potency [6] | Potency [9] | Potency [7]

CN1CCN(C(c2ccccc2)c2ccccc2)CC1
inactive: Potency [1] | Potency [2] | Potency [8] | Potency [6] | Potency [7]

CN(C)CCN(Cc1ccccc1)c1ccccn1
inactive: Potency [1] | Potency [2] | Potency [8] | Potency [5] | Potency [6] | Potency [9] | Potency [7]

CN1C[C@H]2c3ccccc3Oc3ccc(Cl)cc3[C@@H]2C1
inactive: Potency [1] | Potency [2] | Potency [3] | activity change, positive = activation [4] -3.7% [at 42.5 µM] | Potency [8] | Potency [5] | Potency [6] | Potency [7]

O=CC1CC=CCC1 (centres undefined)
inactive: Potency [1] | Potency [2] | Potency [8] | Potency [5] | Potency [6] | Potency [9] | Potency [7]

CCCCNc1ccc(C(=O)OCCOCCOCCOCCOCCOCCOCCOCCOCCOC)cc1
inactive: Potency [1] | Potency [2] | activity change, positive = activation [4] -27.3% [at 42.5 µM] | Potency [8] | Potency [6] | Potency [7]

CN(C)c1ccc(C(c2ccccc2)c2ccc(N(C)C)cc2)cc1
active: Potency [3] 34.4 µM
inactive: Potency [1] | Potency [2] | activity change, positive = activation [4] -34.5% | Potency [8] | Potency [6]

NCC(=O)CCC(=O)O
inactive: Potency [1] | Potency [2] | Potency [8] | Potency [6] | Potency [9] | Potency [7]

COc1cc2nc(N3CCN(C(=O)C4COc5ccccc5O4)CC3)nc(N)c2cc1OC (centres undefined)
inactive: Potency [1] | Potency [2] | Potency [8] | Potency [6] | Potency [9] | Potency [7]

CCCCCCCCCCCCCCOS(=O)(=O)O
inactive: Potency [1] | Potency [2] | activity change, positive = activation [4] -17.5% | Potency [8] | Potency [5] | Potency [6] | Potency [9]
active: Potency [7] 43.6 µM

CO[C@@H]1[C@H](OC(=O)/C=C/C=C/C=C/C=C/C(=O)O)CC[C@]2(CO2)[C@H]1[C@@]1(C)O[C@@H]1CC=C(C)C
inactive: Potency [1] | Potency [2] | Potency [3] | activity change, positive = activation [4] -16% | Potency [6] | Potency [9] | Potency [7]

CC(C)(CO)[N+](=O)[O-]
inactive: Potency [1] | Potency [2] | Potency [8] | Potency [6] | Potency [9] | Potency [7]

CN1CCC(=C2c3ccccc3Sc3ccccc32)CC1
inactive: Potency [1] | Potency [2] | Potency [3] | activity change, positive = activation [4] 1.79% [at 42.5 µM] | Potency [8] | Potency [6] | Potency [9]
